Rows were chosen to be rich in hits. Some 0.87% of all compounds tested hit in one or more screens of this group.
TDP1 block – TDP1 (human) enzyme inhibition; Potency, µM (highest dose often 130 µM), for the others: top-dose activity change, negative = inhibition, usual class: inhibitors; AID 485290; actives 0.28% (n = 350,000); recombinant TDP1, AlphaScreen DNA substrate cleavage; Q9NUW8; also: nearly all actives have a fitted effect of over 40% in size
Target sequence (Q9NUW8 whole entry, looked up): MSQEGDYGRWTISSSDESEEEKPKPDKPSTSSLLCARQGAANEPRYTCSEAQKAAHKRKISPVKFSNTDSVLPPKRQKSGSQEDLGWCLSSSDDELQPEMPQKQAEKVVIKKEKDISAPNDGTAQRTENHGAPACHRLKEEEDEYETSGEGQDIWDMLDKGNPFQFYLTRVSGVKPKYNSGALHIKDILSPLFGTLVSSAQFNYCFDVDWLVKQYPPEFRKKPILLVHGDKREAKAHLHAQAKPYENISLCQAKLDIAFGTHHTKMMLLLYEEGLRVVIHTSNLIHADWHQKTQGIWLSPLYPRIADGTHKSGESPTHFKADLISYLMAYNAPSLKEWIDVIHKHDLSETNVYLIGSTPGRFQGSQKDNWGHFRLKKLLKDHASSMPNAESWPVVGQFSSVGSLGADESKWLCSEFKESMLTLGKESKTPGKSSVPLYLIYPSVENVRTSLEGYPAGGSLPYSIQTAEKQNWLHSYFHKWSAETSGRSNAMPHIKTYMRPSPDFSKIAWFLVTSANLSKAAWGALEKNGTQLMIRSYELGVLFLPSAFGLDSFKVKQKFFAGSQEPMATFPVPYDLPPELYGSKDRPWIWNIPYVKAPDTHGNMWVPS
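E. coli-derived human Tdp1, 1 nM final. Cpd preinc 15 min RT; substrate 15 nM final, 5 min RT; AS bead mix 10 ug/ml final, 10 min RT. Signal loss = tyrosine-FITC cleavage. No-enzyme wells = max signal.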
KAT2A inh – GCN5L2 (KAT2A) acetyltransferase inhibition. GCN5L2 HAT assay, ThioGlo1 CoA-SH fluorescence. Potency, µM (series often up to 58.9 µM), for the others: at the top dose activity change, negative = inhibition, hits mostly inhibitors. actives 0.21% (n = 390,000). AID 504327
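Free CoA generated was detected with ThioGlo1 (50uM) fluorescence at Ex340nm/Em540nm, read immediately and after 20 min at room temperature. Enzyme, 20 nM in HEPES pH 7.5 buffer, saw compounds 15 min before adding 75uM H3(1-25) peptide and 70uM acetyl-CoA.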
RECQ1 inh-1 – blocks DNA unwinding by human RECQ1 | RECQ1 DNA unwinding, red fluorescence kinetic read | actives 0.54% (n = 240,000) | P46063 | Potency, µM (doses to about 57.3 µM), inactives show at the top dose activity, negative = inhibition, hits mostly inhibitors;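 also: plate controls were vehicle for no effect and no enzyme for full effect; nearly all actives have a fitted effect of over 30% in size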
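RECQ1T1 50 nM; forked duplex (20 bp + 30-nt ss tails) 200 nM, ATP 2 mM final; pH 8.0, 2 mM MgCl2, 2.5 ug/ml poly(dI-dC); 15 min compound preincubation; discontinuous kinetic read over 2 h at RT.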
APE1 inh – APE1 (human) endonuclease inhibition; P27695; recombinant APE1, TAMRA/BHQ-2 abasic DNA cleavage fluorescence; Potency, µM (series often up to 65.8 µM), inactives show top-dose activity change, negative = inhibition, most hits filed as inhibitors; actives 0.35% (n = 350,000); AID 2517;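 also: plate controls were vehicle for no effect and reference inhibitor for full effect; nearly all actives have a fitted effect of over 55% in size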
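Quantitative HTS: incision of a TAMRA/BHQ-2 double-stranded substrate bearing a tetrahydrofuran abasic site by 0.75 nM APE1 raises fluorescence. Substrate 50 nM final, added after 15 min compound preincubation at room temperature; progress as third-minus-first kinetic read difference.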
BLM helicase inh – Bloom syndrome helicase (human) inhibition; P54132; recombinant BLM DNA unwinding, fluorescence dequenching; Potency, µM (highest dose often 56.1 µM), inactives show at the top dose activity change, negative = inhibition, hits mostly inhibitors; actives 0.2% (n = 350,000);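 also: plate controls were vehicle for no effect and no enzyme for full effect; nearly all actives have a fitted effect of over 35% in size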
RECQ1 inh conf – confirmation of human RECQ1 helicase inhibitors | RECQ1 helicase DNA unwinding, fluorescence | Potency, µM (titrated, usually from 229 µM), inactives show at the top dose activity change, negative = inhibition, usual class: inhibitors | actives 28% (n = 610) | shares compounds with RECQ1 inh-1; also: nearly all actives have a fitted effect of over 45% in size
ADP FP counter – counter-screen for RECQ1 inhibitors: ADP displacement; AID 2711; Potency, µM (series often up to 228 µM), inactives show top-dose activity change, negative = inhibition, most hits filed as inhibitors; actives 27% (n = 530); ADP fluorescence polarization displacement counterscreen; shares compounds with RECQ1 inh-1; also: nearly all actives have a fitted effect of over 45% in size
RECQ1 inh-2 – RECQ1 helicase inhibition confirmed, round 2. shares compounds with RECQ1 inh-1. recombinant RECQ1 DNA unwinding, red fluorescence. Potency, µM (top dose mostly 119 µM), without a hit: at the top dose activity, negative = inhibition, hits mostly inhibitors. actives 15% (n = 1,100). AID 504841; also: nearly all actives have a fitted effect of over 50% in size
Active calls of the source: *; i = inactive; ? = inconclusive; · = not tested or not shown; [ ] = remark or other dose. Calls follow the shape of the dose curve; as a rule, active = well fitted curve in the direction sought with a large enough effect; inconclusive = small, poorly fitted or top-dose-only effect, or another doubt; inactive = no such curve, though single readings can be large; an effect the other way counts as inactive or inconclusive. Unless noted, % is scaled to controls: 0 for no effect and ±100 for the full control effect; potency is read from the fitted curve at half-maximal effect.

SMILES	TDP1 block	KAT2A inh	RECQ1 inh-1	APE1 inh	BLM helicase inh	RECQ1 inh-2	others
O=c1c2cc(Br)cc(Br)c2oc2nc3n(c(=O)c12)CCCS3	-3.5%	-2.3%	-7.0%	2.4%	-5.4%	·
O=C(c1cccc(Cl)c1Cl)N(Cc1ccco1)Cc1cccs1	0.8%	·	·	·	·	·
Oc1ccccc1-c1nnc(SCCN2CCOCC2)n1Cc1ccccc1	0.0%	-6.2%	1.58µM*	-0.5%	0.1%	?	RECQ1 inh conf=8.3%[114 µM];ADP FP counter=-9.9%[91.9 µM]
CCCCn1c(N)c(N(CC(C)C)C(=O)c2cc(-c3ccco3)nc3ccccc23)c(=O)[nH]c1=O	·	-4.5%	·	5.3%	·	·
CN(C)c1nc(NC2CCC(NC(=O)c3ccc(F)c(F)c3)CC2)nc2ccccc12 (configuration not stated)	12.8%	0.0%	14.5%	9.6%	-8.3%	·
O=C1CCc2cc(S(=O)(=O)Nc3cccc(Br)c3)ccc2N1	0.1%	·	·	·	·	·
COc1cc(Br)c(CCNC(=O)c2ccco2)cc1OC	-12.8%	-15.3%	?	20.1%	-1.9%	-7.9%
O=S(=O)(NCc1cccs1)c1ccccc1Cl	-4.8%	1.1%	·	23.7%	·	·
COCc1cc(=O)n2[nH]c(-c3ccsc3-n3c(C)ccc3C)cc2n1	·	-9.1%	?	25.1µM*	?	-24.0%
O=C(/C=C/c1ccco1)NCC1OCCc2ccccc21 (configuration not stated)	·	-27.1%	?	?	?	6.31µM*
O=C(O)C1C2C=CC(C2)C1C(=O)NCc1ccco1 (configuration not stated)	-5.1%	-18.0%	-5.6%	-4.5%	-2.6%	·
CC(C)CC1=C/C(=C/c2ccc(-c3ccccc3)o2)C(=O)O1	5.3%	?	25.1µM*	?	-25.0%	·	RECQ1 inh conf=?
COc1cc(F)c(S(=O)(=O)N2CCN(S(=O)(=O)c3cccs3)CC2)c(F)c1	0.3%	·	·	·	·	·
O=C(O)c1cccc(N/N=C/c2ccc(OC(F)(F)F)cc2)c1	·	21.4%	·	34.8%	0.7%	·
Cc1cc(=O)n2[nH]c(-c3ccc(F)cc3)cc2n1	-2.0%	-12.6%	i	-10.2%	3.0%	·
Cn1c(N)c(C(=O)COC(=O)c2cc(-c3ccccc3)nc3ccccc23)c(=O)n(Cc2ccccc2)c1=O	8.1%	-17.0%	-2.2%	-2.6%	-6.9%	·
O=C(CNC(=O)c1ccccc1)OC(C(=O)Nc1ccc2c(c1)OCO2)c1ccccc1 (configuration not stated)	0.2%	·	·	·	·	·
CC1(C)CC(=O)/C(=C(\O)CCCN2C(=O)c3ccccc3C2=O)C(=NCC(=O)O)C1	0.0%	-2.7%	i	15.5%	0.0%	·	RECQ1 inh conf=-2.2%;ADP FP counter=1.5%
Cc1cc(N)c2ccccc2[n+]1CCCCCCCCCC[n+]1c(C)cc(N)c2ccccc21	12.3%[56.1 µM]	-6.8%	?	?	-26.5%	·	RECQ1 inh conf=?;ADP FP counter=22.4µM*
Nc1ccc(C(=O)O)c(O)c1	6.1%	-5.5%	9.4%	1.4%	-12.4%	·

Assay outcomes (PubChem BioAssay)
